# A549 tox = counter-screen for Nrf2 inhibitors: cytotoxicity in A549 cells; 390,000 compounds, 0.16% hits; A549 ARE-Fluc cells, CellTiter-Fluor viability, 18-24 h; AID 504648; Potency, µM (series often up to 46 µM), for inactives: at the top dose activity change, negative = cytotoxicity, usual class: inhibitors; note: potency is the fitted concentration of half-maximal effect
#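 A549 ARE-Fluc cells in 5% FBS OPTI-MEM, 5000 cells/well, rested 2 h then exposed to compounds in concentration-response for 18-24 h at 37 °C. Viability by CellTiter-Fluor fluorescence (Ex 405/Em 525) after 30 min; luciferase luminescence (BugLite, 15 min, RT) read afterwards.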
# Nrf2 block = blocks Nrf2 signaling. Potency, µM (series often up to 46 µM), without a hit: at the top dose activity change, negative = inhibition, usual class: inhibitors. 360,000 compounds, 2.1% hits. A549 ARE-Fluc reporter, luciferase luminescence, 18-24 h; note: potency is the fitted concentration of half-maximal effect; nearly all actives have a fitted effect of over 60% in size
#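 Quantitative HTS in A549 cells stably bearing an antioxidant response element-firefly luciferase construct. Inhibition of Nrf2-driven transcription was scored by luminescence after 18-24 h of compound exposure at 37 °C.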
# PI4K2A inh = inhibitors of human PI4K2A; Q9BTU6; purified PI4K2A, ADP-Glo luminescence, 1 h; active compounds read low; activity change, negative = inhibition, % at 76.9 µM; 420,000 compounds, 0.13% hits; AID 1346378; in the data active = activity change below about -50%; inconclusive = mostly about -30% to -49%;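 note: -100% = wells without enzyme as full effect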
# Target sequence (Q9BTU6 whole entry, looked up): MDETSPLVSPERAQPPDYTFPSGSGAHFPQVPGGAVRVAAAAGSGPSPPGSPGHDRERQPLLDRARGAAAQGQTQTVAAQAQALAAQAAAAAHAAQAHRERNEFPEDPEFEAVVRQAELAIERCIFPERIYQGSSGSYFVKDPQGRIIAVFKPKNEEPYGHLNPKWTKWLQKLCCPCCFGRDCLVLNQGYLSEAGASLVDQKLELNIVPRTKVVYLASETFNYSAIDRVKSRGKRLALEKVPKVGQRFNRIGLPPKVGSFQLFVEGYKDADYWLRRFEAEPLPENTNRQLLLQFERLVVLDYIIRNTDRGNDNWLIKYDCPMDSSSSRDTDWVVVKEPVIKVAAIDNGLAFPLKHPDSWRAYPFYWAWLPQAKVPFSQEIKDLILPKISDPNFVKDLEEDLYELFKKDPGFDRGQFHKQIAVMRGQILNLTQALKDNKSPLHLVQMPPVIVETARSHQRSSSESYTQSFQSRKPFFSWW
#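 Compounds are screened against recombinant PI4K2A using PI as substrate and ATP, the latter dispensed at 300 microM. Reactions run one hour at ambient temperature before ADP-Glo detection; full inhibition defined by wells lacking enzyme.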
# KB-V1 cytotox = KB-V1 MDR subline cytotoxicity. KB-V1 MDR cells viability, CellTiter-Glo, 72 h. Potency, µM (highest dose often 46.1 µM), actives largely listed as cytotoxic. 400,000 compounds, 3.4% hits. AID 1347076; note: potency is the fitted concentration of half-maximal effect; nearly all actives have a fitted effect of over 60% in size
#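 KB-V1 cells (P-gp-expressing MDR subline of KB-3-1) in phenol-red-free DMEM with 10% FBS were exposed to library compounds over a concentration series for 72 h at 37 degrees C. Viability read by CellTiter-Glo luminescence; concentration-effect curves fitted after normalization.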
# KB-3-1 tox = KB-3-1 parental cell cytotoxicity; KB-3-1 viability, CellTiter-Glo ATP luminescence, 72 h; Potency, µM (series often up to 46.1 µM), hits mostly cytotoxic; 400,000 compounds, 1.4% hits; AID 1347075; note: potency is the fitted concentration of half-maximal effect; nearly all actives have a fitted effect of over 60% in size
#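 KB-3-1 parental drug-naive adenocarcinoma cells in DMEM/10% FBS, incubated 72 h at 37 C with pin-transferred compounds across a concentration series. Viability by CellTiter-Glo luminescence; concentration-response curves fitted after normalization.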
# Giardia killer = Giardia lamblia killing. 340,000 compounds, 0.15% hits. AID 540267. Giardia lamblia trophozoite viability. activity change, % at 7.66 µM, hits read low; in the data active = activity change below about -80%; inconclusive = between about -30% and that limit;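 note: parasites exposed to compound for two days anaerobically before the ATP read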
#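 Each well holds 100 Giardia trophozoites and compound. After two days (48 hrs) at 37 deg C in anaerobic conditions, ATP is quantified by luminescence.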
# Numbers without * were called inactive; i = inactive; ? = inconclusive; / = no result given; ! = not active in a repeat; [ ] = dose if it differs, or a comment. The list is not random: actives were taken first. Their share in the collection is about 5.7%. Unless noted, calls come from the whole dose curve; as a rule, active = well fitted curve in the direction sought with a large enough effect; inconclusive = small, poorly fitted or top-dose-only effect, or another doubt; inactive = no such curve, though single readings can be large; an effect the other way counts as inactive or inconclusive. Unless noted, % is set by controls: 0 for no effect and ±100 for the full control effect.
SMILES,A549 tox,Nrf2 block,PI4K2A inh,KB-V1 cytotox,KB-3-1 tox,Giardia killer
O=C(O)c1nn2c(c1Br)NC(c1ccccc1)CC2C(F)(F)F (configuration not stated),1%,-3%,-17,?,i,2
Cc1cc2nc(/N=C(\N)NC(=O)C(C)C)nc(C)c2cc1C,-10%,-18%,3,i,15µM*,-2
COC(=O)C[C@H]1CC[C@@H]2[C@H](COc3ccc(NC(=O)NCc4ccccc4)cc3C(=O)N2C)O1,/,/,-4,/,/,/
COC(=O)[C@]12C[C@H](CC(=O)N3CCC(c4ccccc4)CC3)C(=O)N(Cc3ccc(Cl)cc3Cl)C1=C[C@H](C(C)(C)C)O[C@@H]2C,/,/,-7,/,/,/
CC(C)C[C@@H](COCc1ccc(C(F)(F)F)cc1)N1CCN(C(=O)c2ccc(C(F)(F)F)cc2)CCC1=O,/,/,-2,i,?,/
CN1CCN(Cc2nc3ccccc3c(=O)n2Cc2nc(-c3ccc4ccccc4c3)cs2)CC1,?,?,5,21µM*!,?,2
O=C(CCCn1c(=S)[nH]c2cc3c(cc2c1=O)OCO3)N1CCN(c2ccccc2F)CC1,?,?,3,16µM*,i,5
Cc1ccc(NC(NC(=O)Cc2ccccc2)C(Cl)(Cl)Cl)cc1 (configuration not stated),-2%,-7%,3,15µM*,?,-3
CC1=C(O)C(=O)C(C2=C(O)C(=O)C(C)=C(O)C2=O)=C(O)C1=O,-1%,-8%,-12,?,?,6
N#CCc1ccc(NC(=O)/C=C/c2ccc([N+](=O)[O-])o2)cc1,?,2%,-13,?,5.2µM*,?
COc1ccc(C(=O)Nc2ccc(Cl)cc2C(=O)NCc2ccco2)cc1OC,?,21µM*,-7,?,i,-3
Cc1cc(Cl)ccc1Oc1ncc(-c2ccc(Cl)cc2)cn1,-21%,?,-5,18µM*,i,13
CC(C)(C)C1=Nn2c(nnc2-c2ccc(C(C)(C)C)cc2)SC1,/,/,2,/,/,/
Cc1cc(NC(=O)CCSc2nc(-c3ccco3)cc(C(F)(F)F)n2)no1,-8%,-2%,-17,i,i,16
O=C(Nc1cccc2ncccc12)c1cc([N+](=O)[O-])ccc1Cl,8%,?,-13,?,18µM*,-14
Cc1ccc(CNC(=O)C(C)n2ccc3cc(S(=O)(=O)N4CCCC4)ccc32)cc1 (configuration not stated),-4%,?,2,i,i,/
Cc1ccc2c(c1)[C@H]1[C@H](CO2)[C@H](c2ccccc2)[C@]2(C)C(=O)N(C)CC(=O)N12,-7%,21µM*,0,i,i,37
Cc1ccc2c(Sc3ccc(Cl)cc3)c(C(=O)N3CCC(C)CC3)[nH]c2c1,0%,-20%,5,?,?,/
CC(C)(C)n1ncc2c(=O)n(CC(=O)c3ccccc3)cnc21,-2%,?,-8,15µM*,i,4
Nc1nc(SCC(=O)O)c2[nH]cnc2n1,-2%,-1%,/,i,?,-8
COc1cccc(CNC(=O)C2CCC(CNS(=O)(=O)c3ccc(Br)s3)CC2)c1 (configuration not stated),-2%,-7%,3,i,i,/
CCCCNC(=O)NCCCN1CCN(c2ccc(F)cc2)CC1,/,/,1,/,/,/
COc1cccc(OCCc2c(C)n[nH]c2C)c1,-20%,-24%,2,21µM*,?,0
O=c1cc(C(F)(F)F)[nH]c2ccc(OC(F)(F)F)cc12,?,?,-10,?,?,-17
CCOc1ccccc1NC(=O)CN(c1ccc(C)cc1)S(=O)(=O)c1c(C)noc1C,-4%,16µM*,-5,?,i,5
SMILES,A549 tox,Nrf2 block,PI4K2A inh,KB-V1 cytotox,KB-3-1 tox,Giardia killer
CCC1(C)Cc2c(C#N)c(SC)nc(N3CCOCC3)c2CO1 (configuration not stated),-6%,?,4,i,i,-14
Cc1nc2cc(-c3ccccc3)sc2c(=O)n1N,0%,4.1µM*,-80*,i,3.7µM*,?
CC(NC(=O)/C(=C/c1ccc(OC(F)F)cc1)c1ccccc1)c1ccccc1 (configuration not stated),0%,-23%,-1,6.5µM*,?,-6
O=C(Nc1ccc(NC(=O)c2ccco2)nc1)c1ccco1,5%,?,-5,?,i,?
O=C(Nc1nc2c(s1)CCCC2)c1ccc(Br)s1,?,/,-8,5.2µM*,16µM*,-6
Cc1ccc(S(=O)(=O)N2CCC(c3ccncc3)CC2)c(C)c1,-14%,/,-3,i,21µM*,/
O=C(Nc1ccccn1)c1ccc(S(=O)(=O)c2ccc(Cl)cc2)cc1,-12%,5.8µM*,2,7.3µM*,?,-9
COCc1cc(/C=N\NC(=O)Cc2ccc(OC)cc2)ccc1OC,1%,-3%,3,23µM*,i,10
FC(F)Oc1ccc(NC(=S)NNc2ccnc3cc(Cl)ccc23)cc1,-24%,-7%,-1,?,16µM*,-5

# Screening results deposited in PubChem BioAssay by National Center for Advancing Translational Sciences (NCATS).
